Assay results published in the supplement of paper PMC12669032.
A number with no mark means an inactive call.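 The calls were made as follows: active = AUC reduced over 20% with Padj below 0.05 in at least 2 of 3 replicates; inactive = otherwise.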

Legend:
Experiment in all cases: growth AUC relative to DMSO control (median of replicates) (fraction); higher = more growth (less inhibition), active = hit call of the paper
Settings in all cases: 20 µM; 24 h
Coprococcus comes = system: Coprococcus comes
Procedure, shortened: (§1)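 Each value is the median of three biological replicates, grown on separate days, of a gut bacterial monoculture incubated anaerobically at 37 °C in mGAM with 20 µM compound (1% DMSO). Cultures started at OD600 0.05 and were read at OD600 hourly for 24 h, with the minimum OD set to 0. Area under the growth curve was normalised to the plate median of solvent-only wells, or to row and column medians on the industrial chemical plate.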

Escherichia coli ED1a = system: Escherichia coli ED1a
Procedure, shortened: as §1

Escherichia coli IAI1 = system: Escherichia coli IAI1
Procedure, shortened: as §1

Eubacterium rectale = system: Eubacterium rectale
Procedure, shortened: as §1

[1] = system: Fusobacterium nucleatum subsp. animalis
Procedure, shortened: as §1

Lactobacillus gasseri = system: Lactobacillus gasseri
Procedure, shortened: as §1

Lactobacillus paracasei = system: Lactobacillus paracasei
Procedure, shortened: as §1

Odoribacter splanchnicus = system: Odoribacter splanchnicus
Procedure, shortened: as §1

[2] = system: Parabacteroides distasonis
Procedure, shortened: as §1

Parabacteroides merdae = system: Parabacteroides merdae
Procedure, shortened: as §1

Roseburia intestinalis = system: Roseburia intestinalis
Procedure, shortened: as §1

Streptococcus salivarius = system: Streptococcus salivarius
Procedure, shortened: as §1

Compound | growth AUC (Coprococcus comes) | growth AUC (Escherichia coli ED1a) | growth AUC (Escherichia coli IAI1) | growth AUC (Eubacterium rectale) | growth AUC [1] | growth AUC (Lactobacillus gasseri) | growth AUC (Lactobacillus paracasei) | growth AUC (Odoribacter splanchnicus) | growth AUC [2] | growth AUC (Parabacteroides merdae) | growth AUC (Roseburia intestinalis) | growth AUC (Streptococcus salivarius)
CC(C)(C)C(O)(CCc1ccc(Cl)cc1)Cn1cncn1 (stereo not given) | 1.02 | 1.01 | 0.991 | 0.879 | 1.05 | 1.04 | 0.968 | 0.973 | 0.903 | 0.962 | 1.1 | 1.01
COCC(=O)N(c1c(C)cccc1C)[C@@H](C)C(=O)OC | 1.04 | 1.01 | 1 | 1.09 | 1.1 | 0.893 | 1.01 | 0.996 | 0.796 | 0.996 | 0.997 | 0.999
CN(C(=O)COc1nc2ccccc2s1)c1ccccc1 | 1.01 | 1.02 | 0.952 | 1 | 1.1 | 1.13 | 1.02 | 0.934 | 0.948 | 0.998 | 1.08 | 1
CCCCc1c(C)nc(N(C)C)[nH]c1=O | 1 | 0.976 | 0.913 | 0.825 | 1.09 | 1 | 0.896 | 1.05 | 1.03 | 1.01 | 0.959 | 1.02
O=C(Nc1ccccc1)N(Cc1ccc(Cl)cc1)C1CCCC1 | 0.94 | 1 | 0.99 | 1.03 | 0.985 | 1.01 | 1.06 | 1.03 | 0.893 | 0.922 | 0.991 | 0.994
CC(=O)CC(c1ccco1)c1c(O)c2ccccc2oc1=O (stereo not given) | 1.01 | 0.994 | 0.987 | 0.985 | 0.986 | 1.03 | 1.05 | 0.978 | 0.958 | 1.01 | 0.975 | 0.989
CC(C)(O)C(Cl)(Cl)Cl.CC(C)(O)C(Cl)(Cl)Cl.O | 1.04 | 1.01 | 1.02 | 0.942 | 1.1 | 1.06 | 1.02 | 0.967 | 1.05 | 0.987 | 1.01 | 1.05
CCOP(=S)(OCC)Oc1ccc(S(C)=O)cc1 (stereo not given) | 1 | 1 | 1.01 | 0.878 | 0.998 | 1.07 | 1 | 0.977 | 1 | 1 | 1.02 | 1.03
CNC(=O)ON=C(CSC)C(C)(C)C | 0.968 | 1.01 | 1 | 0.981 | 1.01 | 1.03 | 0.985 | 0.983 | 1.02 | 1.02 | 1.02 | 1.02
CCOP(=O)(OCC)O/C(=C\Cl)c1ccc(Cl)cc1Cl | 0.994 | 0.984 | 1.01 | 0.899 | 0.987 | 1.06 | 1.02 | 0.972 | 0.725 (active) | 0.945 | 1.06 | 0.982
CNC(=O)Oc1ccccc1OC(CCl)OC (stereo not given) | 1.01 | 1.02 | 1.02 | 1.16 | 1.19 | 1.04 | 1.04 | 1.05 | 0.988 | 1.06 | 0.961 | 0.996
O=S1OCC2C(CO1)C1(Cl)C(Cl)=C(Cl)C2(Cl)C1(Cl)Cl (stereo not given) | 1.03 | 1.02 | 1.04 | 1.08 | 1.13 | 0.763 | 1.05 | 1.03 | 1.1 | 0.951 | 0.988 | 0.977
CCC(C)(c1ccc(O)cc1)c1ccc(O)cc1 | 1.01 | 1 | 1.01 | 0.882 | 1.04 | 1 | 0.989 | 0.872 | 0.743 | 0.968 | 0.947 | 0.96
COP(=O)(OC)OC=C(Cl)Cl | 1.03 | 1.01 | 1.02 | 1.04 | 1.09 | 0.912 | 1.04 | 1.01 | 1.05 | 1.01 | 0.985 | 1.03
COP(=S)(NC(C)C)Oc1ccccc1C(=O)OC(C)C (stereo not given) | 1.03 | 1.02 | 0.988 | 0.92 | 1.08 | 0.984 | 0.962 | 1.07 | 0.53 (active) | 0.931 | 0.938 | 0.977
CC1(C)CC/C(=C\c2ccc(Cl)cc2)C1(O)Cn1cncn1 (stereo not given) | 0.974 | 0.999 | 0.98 | 0.986 | 0.97 | 0.935 | 0.955 | 1.04 | 0.964 | 0.967 | 1.02 | 0.993
CCN(CC)c1c([N+](=O)[O-])cc(C(F)(F)F)c(N)c1[N+](=O)[O-] | 0.982 | 1.05 | 1.02 | 0.977 | 1.06 | 1.04 | 1.06 | 0.955 | 0.897 | 0.928 | 0.984 | 1.03
COc1cc(OC)nc(NC(=O)NS(=O)(=O)c2ncccc2C(=O)N(C)C)n1 | 0.966 | 1.05 | 0.972 | 0.999 | 1.05 | 0.93 | 0.889 | 1.03 | 1.02 | 0.988 | 1.01 | 0.975
CCCN(CC)CC1COC2(CCC(C(C)(C)C)CC2)O1 (stereo not given) | 0.993 | 1 | 0.959 | 0.987 | 0.899 | 1.04 | 0.947 | 0.978 | 0.966 | 0.965 | 1.03 | 0.96
Nc1cccc(Cl)c1Cl | 1.01 | 1.04 | 1.03 | 0.947 | 1.1 | 1.05 | 0.962 | 0.991 | 1.02 | 0.998 | 1.02 | 1.01
Nc1c(Cl)cc([N+](=O)[O-])cc1Cl | 1.01 | 0.951 | 0.962 | 1.08 | 0.898 | 0.923 | 1.1 | 1.03 | 0.933 | 0.93 | 0.925 | 0.956
Cl.NC1=NCCN1Cc1ccc(Cl)nc1 | 1.13 | 1.04 | 1.03 | 0.945 | 1.06 | 1.02 | 1.06 | 0.507 (active) | 1.02 | 1.05 | 0.963 | 1.01
CNC(=O)Oc1cccc2c1OC(C)(C)C2 | 1.02 | 1.04 | 0.985 | 1.02 | 1.07 | 0.946 | 0.994 | 1.06 | 0.992 | 1 | 0.992 | 1.03
C[C@@H](Oc1ccc(Oc2ncc(C(F)(F)F)cc2Cl)cc1)C(=O)O | 1 | 0.97 | 0.994 | 0.973 | 1.02 | 0.94 | 0.972 | 0.98 | 0.989 | 0.996 | 0.981 | 0.999
CCN(CC)c1nc(C)cc(OP(=S)(OC)OC)n1 | 0.982 | 1.03 | 0.978 | 1.06 | 0.996 | 0.984 | 0.982 | 0.966 | 0.813 | 0.962 | 0.978 | 0.975
